Compound activity: PubChem, University of Kansas High Throughput Screening Laboratory
A selection: hits, their analogues and other compounds. The true share with any hit is near 3.6%.
mHTT CaM bind: mHTT-calmodulin interaction abrogation. P42858. AlphaScreen His-mHTT/GST-CaM binding, luminescence. inhibition, % at 15 µM. 3.6% of 190,000 active. AID 1671202
Pf apPOL block: Pf-apPOL DNA polymerase inhibition; inhibition, % at 10 µM; Recombinant Pf-apPOL, molecular beacon fluorescence, 1.5 h; 0.25% of 210,000 active
A number is an active result; – = inactive; · = no result given. Cut-off read from the data, not from the text of the source: active = inhibition above about 50%; inactive = the rest.

SMILES | mHTT CaM bind | Pf apPOL block
COc1ccc(Cl)cc1NC(=O)C1c2ccccc2C(=O)N2CCCCC12 (stereo unspecified) | – | –
CCN(CC)C(=O)Cn1cc(/C=C2\C(=O)NC(=O)N(c3ccccc3F)C2=O)c2ccccc21 | 62.0 | –
Cc1nc(C(=O)Nc2ccc3c(c2)OCO3)c(C)n1C1CCN(C)CC1 | 71.4 | –
COc1ccc(OC)c(C(c2c(O)c3ccccc3oc2=O)c2c(O)c3ccccc3oc2=O)c1 | 55.0 | –
CCOc1cc(/C=C/[N+](=O)[O-])cc(Br)c1O | 78 | –
O=[N+]([O-])c1ccc(Cl)c2nonc12 | 96 | ·
NCC1CCCN2CCCCC12 (stereo unspecified) | – | ·
Cc1cc(OCc2ccccc2Cl)c2c3c(c(=O)oc2c1)CCCC3 | – | –
O=S(=O)(F)c1ccc(C2=CC(c3ccccc3)n3ncnc3N2)cc1 (stereo unspecified) | 100.0 | –
Oc1ccc(CN2CCN(c3ccccc3Cl)CC2)cc1 | – | –
O=[N+]([O-])c1ccc(N2CCCCC2)c2nonc12 | · | –
Cc1c(C#N)c(N)n(CCCn2ccnc2)c1C | 99 | ·
O=[N+]([O-])/C=C/c1cccc(OCc2ccccc2Cl)c1 | – | –
Cc1cc([N+](=O)[O-])nn1CC(=O)Nc1ccc(Cl)cc1C(=O)c1ccccc1 | – | –
Cc1ccccc1-n1c(/C=C2\C(=O)N(C)c3ccccc32)nc2ccccc2c1=O | 65 | –
CCOc1ccc(/C=C/[N+](=O)[O-])cc1 | – | –
O=S(=O)(F)c1ccc(-c2nnc(-c3ccccc3)o2)cc1 | – | –
O=[N+]([O-])c1ccc(N2CCOCC2)c2nonc12 | · | –
CC12CN3CC(C)(CN(C1)C3c1cccs1)C2=O (stereo unspecified) | – | –
CCCn1cc(C(=O)NCc2ccccn2)c2cccnc21 | – | –
COc1ccc(OC)c(NP(=O)(Oc2ccccc2)Oc2ccccc2)c1 | 74.0 | –
CC1CN(c2ccc([N+](=O)[O-])cc2Cl)CC(C)N1 (stereo unspecified) | – | –
CC1=CC(=C2C(=O)NC(=O)NC2=O)C=C(C(F)(F)F)N1Cc1ccco1 | – | –
S=C(S)N1CCCCC1 | · | –
CC(c1c(O)c2ccccc2oc1=O)c1c(O)c2ccccc2oc1=O | – | –
SMILES | mHTT CaM bind | Pf apPOL block
CCOc1cc(/C=C/[N+](=O)[O-])cc(I)c1O | 57 | –
O=[N+]([O-])c1cc2nonc2c2n[nH]nc12 | – | ·
c1ccc(CCNCc2ccccn2)cc1 | – | –
O=C(CN1CCOCC1)Nc1ccc(Br)cc1C(=O)c1ccccc1 | – | –
O=C1CC(=O)N(c2cccc(Cl)c2Cl)C(=O)N1 | – | –
COc1cc(CN2CCN(c3cccc(Cl)c3)CC2)cc(I)c1O | 58 | –
COc1ccc(C=C2CC3C4CCC5CCCCC5(C)C4CCC3(C)C2=O)cc1 (stereo unspecified) | – | –
Cc1ccccc1C=C1Oc2cc(OC(=O)N(C)C)ccc2C1=O | – | –
COc1ccc(CN2CCN(Cc3ccccc3)CC2)cc1OC | – | –
O=c1oc2ccccc2c(O)c1C(c1ccccc1[N+](=O)[O-])c1c(O)c2ccccc2oc1=O | – | –
CCCn1cc(C(=O)NCc2cccnc2)c2cccnc21 | – | –
COCCN1CCC(N2CCCN(C(=O)COc3cccc(C)c3)CC2)C1=O (stereo unspecified) | – | –
O=c1oc2ccccc2c(O)c1C(c1ccc([N+](=O)[O-])cc1)c1c(O)c2ccccc2oc1=O | 71.0 | –
COc1ccc2c(c1)C1(CCN(C(=O)c3ccccc3)C1)C(=O)N2C (stereo unspecified) | – | –
COc1ccc(Cl)cc1NC(=O)C1c2cc(OC)c(OC)cc2C(=O)N2CCCCC12 (stereo unspecified) | 79 | –
N#CC1=C(N)C(C#N)(C#N)C(c2ccccc2C(F)(F)F)C2CSCC=C12 (stereo unspecified) | 55.0 | –
COC(=O)c1ccc(CCl)s1 | 100.0 | ·
Cc1ccccc1-n1c(/C=C2\C(=O)Nc3ccc(Br)cc32)nc2ccccc2c1=O | – | –
COc1ccc2c(c1)C1(CCN(S(=O)(=O)c3ccccc3)C1)C(=O)N2C (stereo unspecified) | – | –
CCN1C(=O)NC(=O)/C(=C/c2cn(CC(=O)N3CCCCC3)c3ccccc23)C1=O | – | –
C#CCOc1c(I)cc(/C=C/[N+](=O)[O-])cc1OC | – | –
CCN1C(=O)NC(=O)/C(=C/c2cn(CC(=O)NCc3ccco3)c3ccccc23)C1=O | 51.0 | –
Cc1ccc(NC(=O)CN2C(=O)C(C)N=C(c3ccccc3)c3ccccc32)cc1Cl (stereo unspecified) | 52 | –
CCC(=O)N1N=C2C3CCN(CC3)C2C1c1ccc(OC)cc1 (stereo unspecified) | – | –
CCOC(=O)COc1cc(C)cc2oc(=O)c3c(c12)CCCC3 | – | –
Cc1cc(OCC(=O)OCc2ccccc2)c2c3c(c(=O)oc2c1)CCCC3 | – | –
Cc1nc(C(=O)Nc2ccc3c(c2)OCCO3)c(C)n1C1CCN(C)CC1 | – | –
O=C(O)c1cn(Cc2cccc(F)c2)nn1 | – | –
CC(C)n1c(C2CCCNC2)n[nH]c1=O (stereo unspecified) | – | –
S=C(SSC(=S)N1CCCCC1)N1CCCCC1 | 51.2 | ·
